Source: PubChem BioAssay AID1220 (Sanford-Burnham Center for Chemical Genomics, 2008)
Screen size: about 190,000 compounds; about 1,300 (0.68%) were called active. This is one part of a sample in which actives are shown more often than they occur. Unmarked numbers belong to inactive results. Cut-off read from the data, not from the text of the source: active = inhibition above about 50%; inactive = the rest.

The compounds below were run against Mannose-6-phosphate isomerase (Homo sapiens) (UniProt P34949) (assay: human PMI inhibitors, high substrate, primary screen, biochemical, fluorescence intensity, high mannose 6-phosphate (AID 1220)). Details: recombinant PMI enzyme, coupled fluorescence intensity; at 20 µM; hits give high values.
Mannose-6-phosphate isomerase (Homo sapiens), sequence (P34949 whole entry, looked up): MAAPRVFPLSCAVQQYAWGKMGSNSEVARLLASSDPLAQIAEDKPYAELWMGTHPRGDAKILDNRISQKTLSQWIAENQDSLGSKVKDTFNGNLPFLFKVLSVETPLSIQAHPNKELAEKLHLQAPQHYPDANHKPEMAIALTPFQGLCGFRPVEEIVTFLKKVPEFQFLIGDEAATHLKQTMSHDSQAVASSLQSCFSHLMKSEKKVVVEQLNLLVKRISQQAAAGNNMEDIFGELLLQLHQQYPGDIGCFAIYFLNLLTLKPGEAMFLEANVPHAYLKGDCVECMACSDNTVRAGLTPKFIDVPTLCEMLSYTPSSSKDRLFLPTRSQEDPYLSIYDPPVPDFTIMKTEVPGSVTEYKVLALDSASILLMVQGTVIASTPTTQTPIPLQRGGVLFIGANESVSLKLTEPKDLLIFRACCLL

Row | SMILES | inhibition
1 | COc1ccc(OC)c2c1CCC2=O | -2.6%
2 | CCN(CC)CCNC(=O)C(C(=O)c1ccccc1)n1ccccc1=O (stereo not drawn) | 1.8%
3 | Cc1ccn2cc(C(=O)Nc3nnc(C)s3)nc2c1 | 51.4% (active)
4 | Cc1ccc(C=Nc2ccccc2C(N)=O)cc1 | 0.6%
5 | Cc1cc(C)cc(N2C(=O)CN(Cc3sccc3C)C2=S)c1 | 0.5%
6 | CCCn1cc(S(=O)(=O)CC(=O)Nc2ccc(OC)cc2OC)c2ccccc21 | 56.6% (active)
7 | CCCC(=O)Nc1ccc(S(=O)(=O)Nc2cc(C)nc(C)n2)cc1 | 4.9%
8 | CN(C)/N=C/c1c(O)ccc2ccccc12 | 26.9%
9 | CC(=O)c1cn(CC(=O)Nc2ccc(C)cc2C)c2ccccc12 | -0.4%
10 | Cc1cccc(OCc2nnc(SCC(=O)Nc3ccc(C)c(C)c3)o2)c1 | 17.5%
11 | COC(=O)COc1ccc(S(=O)(=O)NCc2cccnc2)cc1 | 4.3%
12 | Cc1ccc(-n2c(N)c(S(=O)(=O)c3ccccc3)c3nc4ccccc4nc32)cc1 | 0.2%
13 | O=C(NCC(F)(F)F)Nc1ccccn1 | -4.8%
14 | CC(C)(C)c1ccc(OCC(=O)N/N=C/c2ccsc2)cc1 | 54.9% (active)
15 | CNc1ccc(Br)cc(C(=O)/C=C/c2cccc(Cl)c2Cl)c1=O | 24.7%
16 | COc1ccc(NCc2cc3cc(OC)ccc3[nH]c2=O)cc1 | 30.7%
17 | Cc1ccc(S(=O)(=O)Nc2cccc3cccnc23)cc1 | 16.3%
18 | O=C(O)C1=C[C@@H](c2ccc(Br)cc2)C[C@@H](OCc2ccc(CO)cc2)O1 | -16.7%
19 | CCOC(=O)N/C(N)=N/c1nc2ccccc2s1 | -3.7%
20 | CC1=NOC(=O)/C1=C/c1ccc(-c2ccc(Cl)cc2)o1 | 13.4%
21 | FCCCOc1ccc(-c2nccc(-c3ccc(Br)cc3)n2)cc1 | 8.4%
22 | C/C(=N/NC(=O)c1ccccc1)C(=O)O | 33.7%
23 | Cn1c(/N=C/c2cc(Cl)ccc2O)nc2ccccc21 | 49.3%
24 | CCNC(=S)Nc1cc(OC)c(NC(=O)c2ccco2)cc1OC | 33.9%
25 | CCOc1cc(NC(=S)Nc2cccc(OC)c2)c(OCC)cc1NC(=O)C(C)C | 45.4%
26 | N#CC(C#N)=Cc1cccn1-c1ccc(S(N)(=O)=O)cc1 | 0%
27 | Cc1oc(C)c2c(=O)ccc3c(c12)OC(N)=C(C#N)C3c1ccccc1 (stereo not drawn) | 2.8%
28 | COc1cc(C(=O)NCCSc2ccc(Br)cc2)cc(OC)c1OC | 5.3%
